Screening results deposited in PubChem by National Center for Advancing Translational Sciences (NCATS).
HP1b chromo inh: blocks HP1-beta chromodomain binding to methylated histone tails; P83916; AlphaScreen HP1-beta / biotin-H3K9me3 peptide binding; Potency, µM (series often up to 114 µM), actives largely listed as inhibitors; actives 0.56% (n = 390,000); note: nearly all actives have a fitted effect of over 70% in size
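AlphaScreen: HP1-beta (50 nM) preformed 30 min with biotin-H3(1-18)K9me3 peptide (50 nM) in PBS pH 7.4, 0.01% Tween-20. Compound added for 30 min at RT, then streptavidin donor/nickel chelate acceptor beads (10 ug/mL) for 30 min.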
BAZ2B inh: blocks human BAZ2B. AlphaScreen BAZ2B-H3K14Ac peptide displacement. Potency, µM (doses to about 114 µM), most hits filed as inhibitors. actives 4.4% (n = 360,000); note: nearly all actives have a fitted effect of over 60% in size
Target sequence (Q9UIF8 whole entry, looked up): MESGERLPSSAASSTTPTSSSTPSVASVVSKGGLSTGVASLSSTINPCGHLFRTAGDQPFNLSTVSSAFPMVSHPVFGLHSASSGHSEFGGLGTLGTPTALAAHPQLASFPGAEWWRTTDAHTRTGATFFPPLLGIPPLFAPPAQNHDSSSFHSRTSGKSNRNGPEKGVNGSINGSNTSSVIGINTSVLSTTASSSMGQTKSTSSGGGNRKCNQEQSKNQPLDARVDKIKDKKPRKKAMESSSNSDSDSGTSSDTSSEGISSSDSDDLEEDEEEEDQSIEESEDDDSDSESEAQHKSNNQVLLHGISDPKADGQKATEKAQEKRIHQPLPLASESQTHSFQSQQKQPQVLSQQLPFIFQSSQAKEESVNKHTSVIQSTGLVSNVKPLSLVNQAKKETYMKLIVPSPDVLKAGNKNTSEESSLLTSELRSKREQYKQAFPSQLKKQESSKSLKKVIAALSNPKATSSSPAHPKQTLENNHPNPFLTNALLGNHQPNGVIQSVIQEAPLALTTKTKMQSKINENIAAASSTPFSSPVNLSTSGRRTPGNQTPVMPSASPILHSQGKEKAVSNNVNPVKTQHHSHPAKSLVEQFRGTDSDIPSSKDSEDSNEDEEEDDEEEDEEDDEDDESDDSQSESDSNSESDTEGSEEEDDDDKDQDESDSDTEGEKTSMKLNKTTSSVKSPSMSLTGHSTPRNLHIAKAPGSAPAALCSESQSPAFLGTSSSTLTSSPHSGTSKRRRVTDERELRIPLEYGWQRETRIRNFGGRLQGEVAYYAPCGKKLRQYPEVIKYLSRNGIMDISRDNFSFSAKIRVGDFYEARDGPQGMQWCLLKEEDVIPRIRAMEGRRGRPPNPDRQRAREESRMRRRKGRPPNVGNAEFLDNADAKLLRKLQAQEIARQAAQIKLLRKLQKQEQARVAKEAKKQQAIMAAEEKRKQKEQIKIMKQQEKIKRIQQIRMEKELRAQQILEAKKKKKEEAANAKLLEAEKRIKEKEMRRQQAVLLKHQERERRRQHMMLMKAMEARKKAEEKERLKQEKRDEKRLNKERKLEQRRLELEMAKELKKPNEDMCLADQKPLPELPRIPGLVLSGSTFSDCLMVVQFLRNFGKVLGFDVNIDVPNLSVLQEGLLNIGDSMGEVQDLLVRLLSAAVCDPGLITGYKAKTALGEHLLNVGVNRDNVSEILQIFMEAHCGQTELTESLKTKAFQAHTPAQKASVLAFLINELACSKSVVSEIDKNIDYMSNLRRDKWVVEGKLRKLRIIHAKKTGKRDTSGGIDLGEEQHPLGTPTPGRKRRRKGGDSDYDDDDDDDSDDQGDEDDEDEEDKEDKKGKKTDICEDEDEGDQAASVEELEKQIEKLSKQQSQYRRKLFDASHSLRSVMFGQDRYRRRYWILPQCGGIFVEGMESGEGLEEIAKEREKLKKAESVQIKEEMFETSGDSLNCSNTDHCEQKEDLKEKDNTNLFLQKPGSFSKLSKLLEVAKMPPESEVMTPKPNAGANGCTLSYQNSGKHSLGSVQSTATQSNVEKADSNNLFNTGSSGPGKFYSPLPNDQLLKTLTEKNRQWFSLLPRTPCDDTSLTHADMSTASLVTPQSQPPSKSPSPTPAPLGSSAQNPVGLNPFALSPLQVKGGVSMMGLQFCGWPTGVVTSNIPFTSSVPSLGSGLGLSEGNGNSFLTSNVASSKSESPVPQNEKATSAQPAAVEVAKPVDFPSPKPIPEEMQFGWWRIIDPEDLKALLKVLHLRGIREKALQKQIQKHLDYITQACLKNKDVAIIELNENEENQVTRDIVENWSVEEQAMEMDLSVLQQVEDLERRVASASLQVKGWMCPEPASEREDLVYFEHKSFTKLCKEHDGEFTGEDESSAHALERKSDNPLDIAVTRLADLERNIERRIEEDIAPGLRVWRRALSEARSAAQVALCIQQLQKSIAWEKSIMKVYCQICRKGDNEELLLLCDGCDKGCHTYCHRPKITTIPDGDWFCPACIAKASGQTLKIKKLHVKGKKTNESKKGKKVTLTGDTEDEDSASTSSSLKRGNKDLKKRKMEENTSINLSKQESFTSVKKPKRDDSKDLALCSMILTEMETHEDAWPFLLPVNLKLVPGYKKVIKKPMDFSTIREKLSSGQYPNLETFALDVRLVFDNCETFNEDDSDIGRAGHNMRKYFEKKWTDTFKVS
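Complex of BAZ2B and biotin-H3K14Ac (50 nM apiece) forms over 30 min at RT, then faces library compounds up to 110 uM for another 30 min; AlphaScreen beads added, 20 min dark incubation, luminescence read.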
GLS inhibitor: glutaminase GLS (human) inhibition. O94925. GLS enzymatic activity, qHTS titration. AID 624170. Potency, µM (highest dose often 45.5 µM), actives largely listed as inhibitors. actives 0.21% (n = 410,000)
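Glutamate formation by hKGA was monitored fluorometrically using coupled glutamate oxidase, HRP and Amplex Red. Substrate was added as 1 mM L-glutamine solution; incubation was 30 min at RT after an initial read.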
G9a inh: inhibitors of human histone lysine methyltransferase G9a; G9a H3K9 monomethylation, AlphaScreen, 2 h; Potency, µM (doses to about 102 µM), actives largely listed as inhibitors; actives 8.8% (n = 350,000); AID 504332; note: nearly all actives have a fitted effect of over 75% in size
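Chemiluminescent proximity detection of H3K9 monomethylation, read after 10 min bead incubation in the dark. Reaction: 20 nM G9a, 500 nM biotin-H3K9 peptide, 20 uM SAM cofactor, 2 h, room temperature, following 15 min enzyme-compound preincubation.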
JMJD2A Tudor inh: blocks the human JMJD2A Tudor domain | actives 4.4% (n = 390,000) | O75164 | AlphaScreen JMJD2A-Tudor / H3K4me3 peptide binding | Potency, µM (titrated, usually from 114 µM), most hits filed as inhibitors; note: nearly all actives have a fitted effect of over 50% in size
Numbers stand for hits; – = inactive; ? = inconclusive; · = not tested or not shown; ! = a repeat was not active; [ ] = remark or other dose. Most compounds without a hit are left out; they make up all but 10% or so of the library. Calls come from the whole dose curve; as a rule, active = well fitted curve in the direction sought with a large enough effect; inconclusive = small, poorly fitted or top-dose-only effect, or another doubt; inactive = no such curve, though single readings can be large; an effect the other way counts as inactive or inconclusive.

SMILES	HP1b chromo inh	BAZ2B inh	GLS inhibitor	G9a inh	JMJD2A Tudor inh
O=S(=O)(c1ccc2c(c1)OCCO2)N1CCN(S(=O)(=O)c2cccc(Cl)c2F)CC1	·	·	·	·	–
CC(NC(=O)CCn1c(=S)[nH]c2ccsc2c1=O)c1ccccc1 (stereo not drawn)	–	–	–	28µM	–
COC1(OC)C(=N/O)/C(=N\O)CCC1O (stereo not drawn)	–	?	–	11.2µM	–
Cc1ccc(OCCN(C)C(=O)CC2C(=O)NCCN2CC(C)(C)C)cc1 (stereo not drawn)	–	–	–	50µM	–
CCOC(=O)c1oc2c(C)c(O)ccc2c(=O)c1-c1nncn1-c1ccccc1	–	–	–	–	–
CCc1ccc(C(C(=O)NC2CCCCC2)N(C(=O)c2csnn2)C2CC2)cc1 (stereo not drawn)	–	–	–	–	–
COc1ccc(-c2ccc(/C=C3/C(=N)N4C(C)=CSC4=NC3=O)o2)c([N+](=O)[O-])c1	–	?	–	7.1µM	?
CO[C@@]1(NC(=O)C2SC(=C(C(N)=O)C(=O)O)S2)C(=O)N2C(C(=O)O)=C(CSc3nnnn3C)CS[C@@H]21 (stereo partly drawn)	–	50.1µM	–	15.8µM	25.1µM
c1ccc2c(c1)Nc1cc3ccccc3cc1O2	–	·	–	·	–
C=C1CC2C(=O)N(Cc3cc(OC)ccc3OC)C(C(=O)OCC)C1N2C (stereo not drawn)	–	·	·	·	–
Nc1nc2c(nc(Br)n2C2O[C@H]3COP(=O)(O)O[C@@H]3C2O)c(=O)[nH]1 (stereo partly drawn)	·	·	·	–[12.7 µM]	·
COc1ccc(C2=NO[C@@H]3C(=O)N(c4ccc(C)cc4C)C(=O)[C@H]23)cc1OC	–	–	–	13µM	?
CC1CCc2c(C(=O)NCC3CCCO3)csc2C1 (stereo not drawn)	–	–	–	89µM	–
Cc1ccc(CNc2nc3ccccc3n2C)cc1	–	–	–	–	–
CN1CCN(C(c2ccc(Cl)cc2Cl)c2sc3nc(-c4ccco4)nn3c2O)CC1 (stereo not drawn)	–	–	–	–	–
CCC(c1nnnn1Cc1ccccc1)N1CCN(C(=O)c2ccco2)CC1 (stereo not drawn)	–	–	–	79.4µM	–
COc1ccc(N2C(=O)CS(=O)(=O)C23C(=O)N(Cc2ccc(F)cc2)c2ccc(C)cc23)cc1 (stereo not drawn)	–	–	–	–	–
C=CCn1c(C)cc(C(=O)CSc2nnc3c(Cl)cc(Cl)cn23)c1C	–	–	–	–	–
COc1ccc(CNC(=O)Cn2ccc3cc(S(=O)(=O)N4CCCCC4)ccc32)c(OC)c1	–	–	–	–	–
CCCNC(=O)C1(C)CCN(C(=O)c2ccc3snnc3c2)C1 (stereo not drawn)	·	·	–	·	·
CCOC(=O)c1sc(N(Cc2ccccc2)C(=O)CCl)nc1C	–	–	–	40µM	–
CC1(C)OC(c2ccccc2)=C/C(=C\C=N\NC(=O)c2ccncc2)O1	–	70.8µM	–	–[12.7 µM]	–
CC(C)(C)NCC(O)c1ccc(O)c(CO)c1 (stereo not drawn)	·	·	–	–	·
CN(C)CCNC(=O)c1cccc(-c2cnc3c(NC=O)cc(/C=C/c4ccccc4)cn23)c1	·	·	–	·	·
CC(=O)c1c(C)oc(C)c1CSCc1ccc(C(=O)O)o1	–	?	?	?	14µM
SMILES	HP1b chromo inh	BAZ2B inh	GLS inhibitor	G9a inh	JMJD2A Tudor inh
O=C(/C=C/c1ccc(OC(F)F)cc1)OCC(=O)N1CCc2ccccc21	–	–	–	45µM	–
CC(=O)Nc1ccn(C2OC(C(COC(C)=O)NC(=O)C(CCCCNC(=O)OCc3ccccc3)NC(=O)OC(C)(C)C)C(OC(C)=O)C2OC(C)=O)c(=O)n1 (stereo not drawn)	–	·	·	·	–
Cc1[nH]c2ccccc2c1/C=N/NC(=O)CCC(=O)NCc1ccccc1	–	–	?	–	11µM
CN(C(=O)CSc1nnc(COc2ccccc2)o1)c1ccccc1	–	79.4µM	–	–	–
Cc1ccc2nc(NCc3ccco3)c(C=NCc3ccco3)c(=O)n2c1	–	50µM	–	–	–
NC(=O)c1ccsc1NC(=O)c1ccc(N2CCCC2=O)cc1	–	–	–	45µM	–
Cc1cc(N2C(=O)c3ccccc3C2=O)n[nH]1	·	·	·	·	–
Cc1csc(NC(=O)c2cnc3ccccc3n2)n1	–	–	–	45µM	–
CCC(Sc1ncccc1C(=O)O)C(=O)N1CCCC1 (stereo not drawn)	–	?	–	?	3.55µM
COc1cccc(-n2c(CN3CCN(c4ccccn4)CC3)nc3ccc([N+](=O)[O-])cc3c2=O)c1	–	56.2µM	–	28.2µM	–
O=C(c1ccc2[nH]ccc2c1)N1CCCC(Nc2ccccc2)C1 (stereo not drawn)	–	?	–	–	–
Cc1cc2c(s1)c1cnn(Cc3ccc4ccccc4c3)c(=O)c1n2C	·	·	·	·	–
Cc1ccccc1Nc1c(-c2ccccn2)nc2ccccn12	–	10µM	–	40µM	50µM
N#C/C(=N\Nc1ccc(Cl)c(Cl)c1)C(=O)C1CC1	?	45µM	–	·	50µM
CC1CC(=O)C2=C(C1)Nc1nc3ccccc3n1C2c1cccnc1 (stereo not drawn)	–	–	–	·	–
CN(C)CCOc1ccc2ccccc2c1	?	44.7µM	–	11.2µM	10µM
O=C(O)CCn1c(=O)sc2ccccc21	–	–	–	–[2.33 µM]	–
CCOC(=O)C(CCc1ccccc1)NC(C)C(=O)N1Cc2cc(OC)c(OC)cc2CC1C(=O)O (stereo not drawn)	·	·	–	–[12.7 µM]	·
CCCc1nc2ccccc2c(=O)n1/N=C/c1ccccc1O	–	–	–	–	–
CCCOc1ccc(N2C(=O)CC(SCC(N)C(=O)OCC)C2=O)cc1 (stereo not drawn)	–	–	–	70.8µM	–
COc1ccc(Br)cc1CN1CCN(C(=O)c2ccc(OC)c(OC)c2)CC1	?	50.1µM	–	15.8µM	14.1µM
COC(=O)C1=C(C)N(Cc2ccccc2)C(=NCC(C)C)N[C@H]1c1ccccc1	–	–	–	50µM!	–
COc1ccccc1CNc1ccnc(-c2cccc(NS(C)(=O)=O)c2)n1	·	·	·	–[0.501 µM]	·
CC1=NN(c2nc(-c3ccc(C)cc3)cs2)C(=O)C1N=Nc1cccc(O)c1 (stereo not drawn)	?	?	?	40µM	14µM
O=C(N/N=C/c1c(Cl)cccc1Cl)c1cccc(F)c1	–	–	–	–	–
Cc1[nH][nH]c(=O)c1C(c1c(C)[nH][nH]c1=O)c1cn(Cc2ccc(Cl)c(Cl)c2)c2ccccc12	?	28.2µM	–	8.91µM	50.1µM
COc1cc(/C=C/C(=O)OCC(=O)NCc2ccco2)ccc1O	–	–	–	40µM	–
